Assays:
Assay in all cases: PBM binding z-score (relative to random genomic background probes); higher = stronger binding; sequences stand for … in GC…GCGATTGACAGCGTAGAATGAAGG
[1] = system: FXR:RXRa (NR concentration 270 nM, RXRa partner concentration 90 nM)
Procedure, shortened: (§1)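 Binding z-scores were set against random background probes. The data came from custom Agilent 4×180K protein-binding microarrays carrying double-stranded probes with 34-nt variable regions, incubated 1 h with ligand-free nuclear receptor dimers. Partner-specific antibodies detected binding, and scanned fluorescence was regression-normalized.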

[2] = system: LXRa:RXRa (NR concentration 270 nM, RXRa partner concentration 90 nM)
Procedure, shortened: as §1

[3] = system: LXRa homodimer (NR concentration 270 nM)
Procedure, shortened: as §1

[4] = system: LXRb:RXRa (NR concentration 270 nM, RXRa partner concentration 90 nM)
Procedure, shortened: as §1

[5] = system: LXRb homodimer (NR concentration 270 nM)
Procedure, shortened: as §1

[6] = system: PPARa:RXRa (NR concentration 270 nM, RXRa partner concentration 90 nM)
Procedure, shortened: as §1

[7] = system: PPARg:RXRa (NR concentration 180 nM, RXRa partner concentration 90 nM)
Procedure, shortened: as §1

[8] = system: PPARg:RXRa 270nM:90nM, anti-RXR (NR concentration 270 nM, RXRa partner concentration 90 nM)
Procedure, shortened: as §1

[9] = system: PPARg:RXRa 30nM:10nM, anti-RXR (NR concentration 30 nM, RXRa partner concentration 10 nM)
Procedure, shortened: as §1

[10] = system: PPARg:RXRa 90nM:30nM, anti-RXR (NR concentration 90 nM, RXRa partner concentration 30 nM)
Procedure, shortened: as §1

[11] = system: PPARg:RXRa DBDmut IVT, anti-RXR (DBD mutation: RXRa K156A/R161A, NR concentration 270 nM, RXRa partner concentration 90 nM)
Procedure, shortened: as §1

[12] = system: PPARg:RXRa IVT, anti-PPARg (NR concentration 270 nM, RXRa partner concentration 90 nM)
Procedure, shortened: as §1

[13] = system: PPARg DBDmut:RXRa IVT, anti-PPARg (DBD mutation: PPARg1 K132A/R137A, NR concentration 270 nM, RXRa partner concentration 90 nM)
Procedure, shortened: as §1

[14] = system: PPARg DBDmut IVT, anti-PPARg (DBD mutation: PPARg1 K132A/R137A, NR concentration 270 nM)
Procedure, shortened: as §1

[15] = system: PPARg homodimer (NR concentration 180 nM)
Procedure, shortened: as §1

[16] = system: PXR:RXRa (NR concentration 270 nM, RXRa partner concentration 90 nM)
Procedure, shortened: as §1

[17] = system: PXR homodimer (NR concentration 270 nM)
Procedure, shortened: as §1

[18] = system: RARa:RXR (NR concentration 270 nM, RXRa partner concentration 90 nM)
Procedure, shortened: as §1

[19] = system: RARa homodimer (NR concentration 270 nM)
Procedure, shortened: as §1

[20] = system: RARb:RXRa (NR concentration 270 nM, RXRa partner concentration 90 nM)
Procedure, shortened: as §1

Sequence | PBM binding z-score [1] | PBM binding z-score [2] | PBM binding z-score [3] | PBM binding z-score [4] | PBM binding z-score [5] | PBM binding z-score [6] | PBM binding z-score [7] | PBM binding z-score [8] | PBM binding z-score [9] | PBM binding z-score [10] | PBM binding z-score [11] | PBM binding z-score [12] | PBM binding z-score [13] | PBM binding z-score [14] | PBM binding z-score [15] | PBM binding z-score [16] | PBM binding z-score [17] | PBM binding z-score [18] | PBM binding z-score [19] | PBM binding z-score [20]
CAAACTAGGTTAAGAGGTCAAAGTCCGCTTCCCG | 5.61 | 5.82 | 6.25 | 4.8 | 1.58 | 5.87 | 7.84 | 7.23 | 5.52 | 7.19 | 7.16 | 7.32 | 2.96 | 2.44 | 4.58 | 5.64 | 2.31 | 6.47 | 2.19 | 4.23
ATCTCTAGGTAAAAGTTCAGGGAATCCCGAGGAT | 1.28 | 1.71 | 1.26 | 1.12 | 1.04 | 4.42 | 8.19 | 7.53 | 7.81 | 8.27 | 2.01 | 3.72 | 1.02 | 1.51 | 1.25 | 1.96 | 1.15 | 2.06 | 1.33 | 2.62
ATCTCTAGGTAACCAAGTTCTGTGAATGCCGAAC | 0.602 | 0.255 | 0.186 | 0.427 | 0.457 | 0.701 | 0.399 | 0.795 | 0.343 | 0.427 | 3.07 | 2.82 | 0.454 | 0.664 | 0.688 | 0.262 | 0.109 | 0.329 | 0.574 | 0.423
CCAGACAGGTGAGAAGGTAACTCTGCCTCGATTA | 0.00014 | 0.0948 | -0.229 | 0.114 | -0.103 | 0.793 | 0.466 | 0.906 | -0.293 | 0.346 | 1.34 | 0.644 | -0.0545 | -0.239 | 0.832 | 0.051 | 0.394 | 0.441 | -0.197 | 0.638
TAGCCTAGGTCAGATCGGGCCAGTAAACGCTATA | 2.02 | 1.16 | -0.524 | 0.637 | -0.2 | 1.5 | 0.341 | 0.516 | -0.817 | -0.377 | 0.412 | 1.24 | -0.563 | -0.294 | -0.374 | 1.12 | -0.666 | 0.814 | -1.71 | 2.85
CGAACTAGGTCATTGACAGGACAGTGATTAGTAA | 4.44 | 3.04 | 0.786 | 2 | -0.0597 | 4.69 | 7.36 | 6.17 | 3.71 | 6.08 | 8.18 | 8.17 | 4.22 | 2.86 | 1.7 | 1.91 | 0.608 | 2.36 | 0.564 | 3.62
CATACAGGGTCAGCTAAGCCAGAGTAGGGACGGC | 4.23 | 2.89 | 0.0357 | 2.17 | 0.175 | 4.39 | 3.57 | 2.87 | 0.539 | 1.9 | 1.39 | 2.48 | 1.15 | 0.523 | 1.5 | 2.16 | -0.442 | 3.02 | 0.0387 | 3.9
CGAGACAGGTGAAAGGTAACTCAGTCTGGTACGC | 0.533 | 0.602 | -0.513 | 0.732 | -0.851 | 3.47 | 5.43 | 6.27 | 4.23 | 6.7 | 1.78 | 2.95 | 0.301 | -1.14 | 1.05 | 0.75 | -0.102 | 1.92 | -0.282 | 1.19
TCTTGTAGATCAGCAGGGTAAGAAAGCTGGCCAA | -0.168 | -0.124 | -0.627 | -0.0454 | -0.559 | 0.26 | -0.512 | 1.17 | 2.55 | 1.82 | 1.81 | 0.207 | -0.22 | -0.694 | -0.287 | 0.0405 | -0.245 | 0.188 | -0.0241 | -0.199
TCATCTAGGTAATACAGGTGAAAGTCGGCATCTA | 0.88 | 0.831 | 0.409 | 0.796 | 0.445 | 2.05 | 1.29 | 2.5 | 3.85 | 3.22 | 4.07 | 4.08 | 1.3 | 1.36 | 0.913 | 0.275 | 0.512 | 0.694 | 1.29 | 0.575
GCGACTGGGGCACAGCAGGTTACCATAAGGTTGG | 0.178 | 0.265 | -0.715 | -0.0951 | -1.1 | 0.996 | 1.75 | 1.45 | -0.344 | 0.859 | 5.07 | 4.28 | -0.331 | -0.666 | 0.354 | 0.113 | -0.29 | 0.435 | -0.475 | 0.997
CCTTACGGGCCACTGACAGGTTATAGCATTTGGA | -0.0975 | -0.00158 | 0.136 | -0.0299 | -0.59 | 0.315 | 0.415 | 0.0355 | -0.0145 | -0.254 | 0.882 | 0.315 | -0.753 | -0.329 | 0.129 | -0.136 | -0.0803 | 0.247 | 0.161 | 0.69
ATATGTAGGTTATATCCGGGTCATTCAGGCTATG | 2.15 | 4.34 | 3.29 | 2.93 | 1.44 | 4.19 | 4.45 | 4.07 | 1.69 | 3.33 | 6.81 | 6.59 | 5.13 | 2.59 | 3.38 | 3.78 | 2.63 | 3.9 | 1.12 | 2.13

Source: the supplement of paper PMC6555819
